Where “and” joins values, the source holds several entries; their conditions need not be identical. Equal values may be shown once. About 79,000 compounds went through this panel and 15% of them were active in at least one assay; those are over-represented in the sample as a whole. The source holds several records for some structures; these can differ, active in one and inactive in another. Calls of active or inactive are those of the source. Cut-off read from the data, not from the text of the source: active = growth inhibition above about 70%; inactive = the rest.
What was measured:
[1] = NCI Yeast Anticancer Drug Screen. Data for the rad50 strain (AID 155);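 note: 0% = growth of vehicle-only cultures of the same strain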; details: S. cerevisiae rad50 strain growth inhibition, stronger effect = higher value
How it was run: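 Genetically altered yeast (DNA repair pathway); compound treatment; growth inhibition vs vehicle ctrl.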

[2] = NCI Yeast Anticancer Drug Screen. Data for the mec2-1 strain (AID 157); details: S. cerevisiae mec2-1 strain, stronger effect = higher value
How it was run: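 Mutant yeast (mec2-1) grown with compound; growth inhibition relative to vehicle control reported.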

[3] = NCI Yeast Anticancer Drug Screen. Data for the sgs1 mgt1 strain (AID 161);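 note: 0% = growth of cultures given vehicle only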; details: S. cerevisiae sgs1 mgt1 strain, stronger effect = higher value
How it was run: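 Growth of a repair-deficient yeast mutant was monitored after compound treatment and expressed as inhibition relative to vehicle-treated cultures.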

[4] = NCI Yeast Anticancer Drug Screen. Data for the cln2 rad14 strain (AID 165);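 note: 0% = growth equal to vehicle treated cultures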; details: S. cerevisiae cln2 rad14 strain, stronger effect = higher value
How it was run: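 Readout is yeast growth inhibition versus vehicle-treated controls, using a strain with cln2 and rad14 alterations exposed to compound.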

[5] = NCI Yeast Anticancer Drug Screen. Data for the bub3 strain (AID 167); details: S. cerevisiae bub3 mutant strain, stronger effect = higher value
How it was run: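 Yeast carrying a defined mutation is treated with each compound, and growth is compared with that of vehicle-exposed cells to give inhibition.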

[6] = NCI Yeast Anticancer Drug Screen. Data for the mlh1 rad18 strain (AID 175); details: S. cerevisiae mlh1 rad18 strain growth inhibition, stronger effect = higher value
How it was run: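 Genetically defined yeast (DNA repair-deficient) exposed to compounds; growth inhibition determined relative to vehicle.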

[7] = at 5.0 µM (retest, dose inferred, filed as 0.5)
[8] = at 50.0 µM (retest, dose inferred, filed as 5.0)

Measured: growth inhibition

O=C(CI)c1ccc[nH]1
active: [1]; [8] 99% | [1]; at 50.0 µM 99.3% | [2]; [7] 79% | [2]; [8] 99% | [2]; at 50.0 µM 99.3% | [3]; [7] 74% | [3]; [8] 99% | [3]; at 50.0 µM 99.5% | [4]; [7] 96% | [4]; [8] 99% | [4]; at 50.0 µM 99.2% | [5]; [7] 97% | [5]; [8] 97% | [5]; at 50.0 µM 99.4% | [6]; [7] 74% | [6]; [8] 97% | [6]; at 50.0 µM 99.3%
inactive: [1]; [7] 65%

NC(=O)CNCc1ccc([As]=O)cc1 (configuration not stated)
inactive: [1]; [7] 2% | [1]; [8] 1% | [2]; [7] 3% | [2]; [8] -2% | [2]; at 50.0 µM 50.1% | [3]; [7] 0% | [3]; [8] -2% | [4]; [7] 1% | [4]; [8] 3% | [4]; at 50.0 µM 10.4% | [5]; [7] 3% | [5]; [8] 8% | [6]; [7] 12% | [6]; [8] -6% | [6]; at 50.0 µM 69.5%
active: [1]; at 50.0 µM 72.8% | [3]; at 50.0 µM 71.1% | [5]; at 50.0 µM 74.2%

O=c1oc2ccccc2c(O)c1C(c1ccc(/C=C/c2ccccc2)cc1)c1c(O)c2ccccc2oc1=O
active: [1]; [8] 97% | [1]; at 50.0 µM 87.2% | [2]; [8] 98% | [2]; at 50.0 µM 90% | [3]; [8] 95% | [3]; at 50.0 µM 81.7% | [4]; [8] 95% | [4]; at 50.0 µM 77.5% | [5]; [8] 97% | [5]; at 50.0 µM 76.7% | [6]; [8] 98% | [6]; at 50.0 µM 91.3%
inactive: [1]; [7] 13% | [2]; [7] 36% | [3]; [7] 26% | [4]; [7] 54% | [5]; [7] 52% | [6]; [7] 7%

C1CC[N-]CC1.C1CC[N-]CC1.N#CO.[Ag]
active: [1]; [7] 99% | [1]; [8] 99% | [1]; at 50.0 µM 99.2% | [2]; [7] 100% | [2]; [8] 99% | [2]; at 50.0 µM 99.5% | [3]; [7] 100% | [3]; [8] 99% | [3]; at 50.0 µM 99.4% | [4]; [7] 99% | [4]; [8] 99% | [4]; at 50.0 µM 99% | [5]; [7] 99% | [5]; [8] 99% | [5]; at 50.0 µM 99.6% | [6]; [7] 99% | [6]; [8] 99% | [6]; at 50.0 µM 99.3%

CCC[CH2][Pb]([CH2]CCC)([O]C(C)=O)[O]C(C)=O
active: [1]; [7] 99% | [1]; [8] 99% | [1]; at 50.0 µM 90% | [2]; [8] 99% | [2]; at 50.0 µM 93.1% | [3]; [7] 99% | [3]; [8] 94% | [3]; at 50.0 µM 94% | [4]; [7] 92% | [4]; [8] 98% | [4]; at 50.0 µM 92.3% | [5]; [7] 99% | [5]; [8] 98% | [5]; at 50.0 µM 92.2% | [6]; [7] 100% | [6]; [8] 99% | [6]; at 50.0 µM 91.5%
inactive: [2]; [7] 63%

O=S(=O)(CCl)C(Cl)(Cl)Cl
95.8% (active) and 69.7% (inactive): [6]; at 50.0 µM
94.5% (active) and 63.5% (inactive): [1]; at 50.0 µM
active: [6]; [8] 86% and 73%
92.7% (active) and 67.8% (inactive): [5]; at 50.0 µM
92% (active) and 61% (inactive): [1]; [8]
94.6% (active) and 62.2% (inactive): [2]; at 50.0 µM
83.6% (active) and 43.4% (inactive): [4]; at 50.0 µM
inactive: [1]; [7] 9% and 5% | [2]; [7] 13% and -32% | [2]; [8] 66% and 49% | [3]; [7] 4% and 3% | [3]; [8] 59% and 67% | [4]; [7] -2% and 1% | [4]; [8] 44% and 36% | [5]; [7] 36% and 1% | [6]; [7] 5% and 4%
80% (active) and 56% (inactive): [5]; [8]
97% (active) and 51.5% (inactive): [3]; at 50.0 µM

CN(C)C(=O)Oc1c(Cl)cc(Cl)c(Cl)c1Cl
inactive: [1]; [7] 4% | [1]; [8] 16% | [1]; at 50.0 µM 13.9% | [2]; [7] 1% | [2]; [8] 9% | [2]; at 50.0 µM -10.9% | [3]; [7] 6% | [3]; [8] 12% | [3]; at 50.0 µM 22% | [4]; [7] 5% | [4]; [8] 7% | [4]; at 50.0 µM 36.1% | [5]; [7] 2% | [5]; [8] 8% | [5]; at 50.0 µM -36% | [6]; [7] 19% | [6]; [8] 28% | [6]; at 50.0 µM 37.5%

COc1ccccc1[As]=O (configuration not stated)
active: [1]; [8] 99% | [1]; at 50.0 µM 99.3% | [2]; [8] 99% | [2]; at 50.0 µM 99.6% | [3]; [8] 99% | [3]; at 50.0 µM 99.5% | [4]; [8] 99% | [4]; at 50.0 µM 98.6% | [5]; [8] 99% | [5]; at 50.0 µM 99.2% | [6]; [8] 99% | [6]; at 50.0 µM 99.4%
inactive: [1]; [7] 1% | [2]; [7] -12% | [3]; [7] 8% | [4]; [7] -14% | [5]; [7] 12% | [6]; [7] 25%

CCC[CH2][Sn]([CH2]CCC)([O]C(=O)C(N)CSC)[O]C(=O)C(N)CSC (configuration not stated)
active: [1]; at 50.0 µM 90% | [2]; at 50.0 µM 89.3% | [3]; at 50.0 µM 86.2% | [5]; at 50.0 µM 88.8% | [6]; at 50.0 µM 83.1%
inactive: [1]; [7] 7% | [1]; [8] 7% | [2]; [7] 10% | [2]; [8] 10% | [3]; [7] -5% | [3]; [8] -5% | [4]; [7] 1% | [4]; [8] 1% | [4]; at 50.0 µM 52.9% | [5]; [7] -4% | [5]; [8] -4% | [6]; [7] -18% | [6]; [8] -18%
